Screening results: PubChem BioAssay, Buhrlage Lab, Dana-Farber Cancer Institute and Novartis Institutes for BioMedical Research (Cambridge, Mass)
Rows were chosen to be rich in hits. Some 14% of all compounds tested hit in one or more screens of this group.
USP17 block: inhibitors of human USP17 deubiquitinase; A8MUK1; inhibition, % at 50 µM; purified USP17, Ub-rhodamine cleavage fluorescence, 3 h; actives 6.5% (n = 47,000); AID 1645855
USP30 inh: blocks human USP30 ubiquitin-rhodamine cleavage; Q70CQ3; purified USP30, Ub-rhodamine cleavage fluorescence; inhibition, % at 25 µM; actives 5.3% (n = 47,000); AID 1645860
USP10 inh: human USP10 deubiquitinase inhibition | Q14694 | purified USP10, Ub-rhodamine fluorescence, 60 min | inhibition, % at 20 µM | actives 1.1% (n = 47,000) | AID 1645856
USP8 inh: inhibitors of human USP8 deubiquitinase. P40818. purified USP8, Ub-rhodamine cleavage fluorescence, 30 min. inhibition, % at 20 µM. actives 4.2% (n = 47,000). AID 1645853
USP28 inh: blocks human USP28 ubiquitin-rhodamine cleavage; purified USP28, Ub-rhodamine cleavage fluorescence, 30 min; actives 3% (n = 47,000); Q96RU2; inhibition, % at 25 µM
* hit, by the source's call; nt = no result shown. No stated cut-off is given here; in the data, active means inhibition above about 30%; inactive means the rest.

SMILES	USP17 block	USP30 inh	USP10 inh	USP8 inh	USP28 inh
Cc1cc(C(=O)N2CCCn3cc(-c4ccccc4F)nc32)nn1C	-10.5	-30.3	-1.8	3.9	-16.0
COC(=O)c1ccc(CNC(=O)COC(=O)c2cc(-c3ccccc3)nc3ccccc23)cc1	8.7	47.4*	20.0	14.6	9.4
COc1cccc(C2c3[nH]c4ccccc4c3C[C@@H]3C(=O)N(C4CC4)CC(=O)N23)c1 (some centres undefined)	-34.1	-148.0	26.9	24.7	-35.4
Cc1ccc(NC(=O)Cn2cc(S(=O)(=O)N3CCCC3)ccc2=O)cc1	52.4*	-10.8	7.9	14.2	9.6
Cn1cc(CCCC(=O)NCc2ccccc2F)c2ccccc21	8.5	6.1	0.6	1.8	9.4
Cc1ccc(C(=O)N2CCC(Nc3ncnc4c3CCC4)CC2)s1	-3.7	-56.0	-6.2	-25.2	-7.8
CN1[C@@H](CCC(=O)N2CCN(c3ccccn3)CC2)CNC(=O)[C@@H]2[C@H]1CCN2C1CCOCC1	-32.6	43.7*	-2.2	68.7*	36.2*
CCCOc1ccc(C2C3=C(CC(C)(C)CC3=O)Nc3ccccc3N2C(=O)c2ccccc2)cc1OC (centres undefined)	17.9	42.4*	-1.4	8.3	4.9
Cc1ccc(Nc2nc(O)c(CC(=O)Nc3ccccc3C)s2)cc1C	74.4*	15.2	36.0*	90.1*	3.7
Cc1cccc(NC(=O)c2ccn(COc3ccc(F)cc3F)n2)c1C	8.7	15.9	9.7	8.0	51.1*
CN1C[C@H]2CCN(C(=O)c3ccnnc3)CC[C@H]2S1(=O)=O	-0.4	24.4	0.0	-32.5	3.4
O=C1CC(CNS(=O)(=O)c2ccccc2Cl)CN1c1ccc(F)cc1 (centres undefined)	4.2	12.5	-1.5	13.1	-0.2
CCn1c(COc2ccc3c(c2)OCO3)nnc1SCc1ccc([N+](=O)[O-])cc1	-0.7	15.7	0.9	-117.0	16.2
COc1cc(C2C3=C(CC(c4ccco4)CC3=O)Nc3ccccc3N2C(=O)c2ccccc2)cc(OC)c1OC (centres undefined)	5.8	-7.6	0.7	33.5*	3.4
O=C(NCCc1ccncc1)C1CN(C(=O)c2cccc(F)c2)CC12CCOCC2 (centres undefined)	0.0	-0.9	2.6	-0.6	-4.3
O=C(CSc1ncnc2c1oc1ccccc12)Nc1cccc2ccccc12	8.5	15.7	14.5	12.4	0.0
N#Cc1c2n(c(=O)n(CCOc3ccccc3F)c1=O)CCC2	1.1	-42.1	-4.6	33.1*	2.0
O=C(CN1C(=O)CC(c2ccccc2)Sc2ccccc21)Nc1cccc(C(F)(F)F)c1 (centres undefined)	9.3	12.6	17.0	-1.5	2.9
COC(=O)c1ccc(Nc2cc(C)nc3cc(C(F)(F)F)ccc23)cc1	63.6*	65.6*	27.5	35.0*	24.5
O=S(=O)(NC1CCc2ccccc21)c1ccc(-n2cnnn2)cc1 (centres undefined)	4.0	39.5*	6.5	10.8	23.5
COc1ccc(-c2ccc3cc(C(=O)O)ccc3c2)cc1C12CC3CC(CC(C3)C1)C2	-17.1	11.2	80.2*	65.7*	10.0
Cc1c(S(=O)(=O)NC2CCCCNC2=O)sc2ccc(Cl)cc12 (centres undefined)	50.6*	9.7	1.6	0.7	6.3
Cc1sc2nc(CSCC(=O)Nc3ccc4[nH]ccc4c3)[nH]c(=O)c2c1C	14.9	-25.3	-3.5	-8.9	-3.2
O=C1NCCCC1Cc1ccc(-c2cccc(C(=O)N3CCc4ccccc4C3)c2)cc1 (centres undefined)	55.0*	35.2*	6.4	60.6*	20.0
Cc1cccc(OCC(=O)Nc2cccn3nc(-c4cccnc4)nc23)c1	7.2	-72.4	-2.9	2.1	-13.4
SMILES	USP17 block	USP30 inh	USP10 inh	USP8 inh	USP28 inh
Cc1c(C(=O)N2CCC(Cc3ccccc3)CC2)oc2c1C(=O)CCC2	18.2	33.5*	3.2	10.3	20.2
Cc1cccc(Nc2cc(C3CCN(C(=O)c4cncnc4)CC3)ccn2)n1	9.4	31.7*	2.2	15.4	8.1
Cc1ccc(C(=O)NCC(=O)Nc2nc3ccccc3[nH]2)cc1	41.9*	-3.0	6.0	-3.0	4.2
CCOC(=O)c1cnc(Nc2cccc(CC)c2)c2ccccc12	-4.2	-29.7	13.9	1.2	-11.4
O=C(CC1CC1)N1C[C@@H]2CCN(c3ncccn3)C[C@@H]2C1	-81.0	-283.5	-6.2	-84.4	-81.5
CCn1c(COc2cccc(C(F)(F)F)c2)nnc1SCc1ccc(Cl)cc1	36.2*	58.1*	17.6	10.6	59.3*
CS(=O)(=O)c1ccc(C(=O)OCC(=O)N(c2ccccc2)C2CCCCC2)cc1	14.3	18.9	0.0	9.7	14.0
CSc1cccc(NC(=O)CNC(=O)c2cc3ccccc3o2)c1	65.3*	-27.5	5.1	1.8	13.4
COc1ccc(S(=O)(=O)N2CCC(c3nn(C)c4nccnc34)CC2)cc1	-1.4	11.2	-0.3	-19.0	-9.2
Cc1ccc(-c2nc3nc(C)cc(N4CCCCC4C)n3n2)cc1 (centres undefined)	-14.3	-128.7	-0.5	0.6	-22.1
O=c1cc(CS(=O)(=O)c2ccccc2)nc(-c2ccncc2)[nH]1	5.0	17.1	-0.6	19.0	14.9
Fc1ccc(-c2noc(-c3nnc(NCc4cccnc4)c4ccccc34)n2)cc1	75.3*	-2.7	0.8	0.2	-7.7
c1ccc2c(-c3nc(C4CC4)no3)nnc(NC3CCCCC3)c2c1	1.3	33.4*	6.4	11.7	16.6
Cc1ccc(CSc2nnc(CNC(=O)c3ccc(F)cc3)n2-c2ccccc2)cc1	11.5	22.6	0.0	2.0	7.4
Cc1ccc(NC(=O)c2cc(=O)n(C)c3c2c(=O)n(C)c(=O)n3C)c(C)c1	21.2	61.1*	-0.8	10.6	12.4
COc1cnc(CSc2ncccn2)cc1OCC(=O)Nc1cc(C)ccc1C	-15.9	55.0*	-1.3	-62.6	-16.7
C/C(=C\c1ccccc1)CN1CCC(O)(c2ccc(C)cc2)CC1	12.8	11.7	2.0	34.4*	11.3
CN(C(=O)COc1ccc(-n2cnnn2)cc1)C(c1ccccc1)c1ccccc1	13.2	35.6*	7.8	6.9	18.0
Cc1nc2ccc(NC(=O)Nc3ccccc3F)cc2s1	-12.1	-37.0	-5.2	-8.5	40.4*
O=C(CSc1ncnc2c1oc1ccccc12)NCCc1ccccc1	64.2*	36.5*	6.5	3.3	14.7
O=C(Cn1ncc2c1-c1ccccc1OC2)Nc1ccc(F)c(Cl)c1	-5.1	35.2*	6.8	-4.0	13.0
N#Cc1ccc(OCC(=O)NC(Cc2ccccc2)c2nc3ccccc3[nH]2)cc1 (centres undefined)	11.6	9.5	-2.1	35.8*	2.9
CC(=O)Nc1cccc(OS(=O)(=O)c2ccc(-c3csnn3)s2)c1	21.6	-41.3	-5.9	20.0	-0.8
